Data from PubChem BioAssay (Tox21).
The source made the active and inactive calls. The call rests on the fitted dose curve.

assay: qHTS assay to identify small molecule agonists of the estrogen related receptor (ERR) signaling pathway from Tox21 library (AID 1224849); details: ERR reporter cell line, ONE-Glo luciferase, 18 h; at 92.4 µM (top of the series) unless noted; further: nearly all actives have a fitted effect of over 15% in size
Source text: National Center for Advancing Translational Sciences [NCATS]
NIH Chemical Genomics Center [NCGC]
U.S. Environmental Protection Agency [EPA]
National Institutes of Environmental Health Sciences [NIEHS]
National Toxicology Program [NTP]
Estrogen related receptors (ERRs), the first orphan nuclear receptors discovered, play an important role in the control of cellular energy metabolism. ERRs are required for high-energy production in response to the environmental challenges. ERR-alpha was also identified as an adverse marker for breast cancer progression; ERR-alpha-positive tumors have a poor prognosis. To screen and to identify environmental compounds that perturb the ERR signaling pathways could provide valuable information for potential therapeutic or preventive measures in the treatment of metabolic disease. For identifying ERR agonists, ERR cell line (provided by NTP) has been used to screen Tox21 10K library.
The ERR cells were dispensed at 2,000 cells/5 ul/well in 1536-well white plates using a Multidrop dispenser. After the assay plates were incubated at a 37 C/5% CO2 incubator for 6 hours, 23 nL of compounds dissolved in DMSO, positive and negative controls or DMSO only was transferred to the assay plate by a pin tool. The plates were incubated at 37 C for 18 hours. 4 ul/well of One-Glo reagent was added into the assay plates using a Flying Reagent Dispenser. After 30-minute incubation at room temperature, the luminescence intensity in the plates was measured using a ViewLux plate reader.
On the % scale 0 is the no-effect control and ±100 the full control effect.

| Compound | activity change, positive = activation |
| --- | --- |
| CCCCCCCCS(=O)(=O)Cl | 7.34% (inactive) |
| NS(=O)(=O)c1ccccc1Cl | 2.78% (inactive) |
| CC(=O)Nc1c(I)cc(I)c(C(=O)O)c1I | 7.03% [at 42.5 µM] (inactive) |
| CCCCNC(=O)NCCCC | 12.5% (inactive) |
| CO[C@]12C[C@@H](COC(=O)c3cncc(Br)c3)CN(C)[C@@H]1Cc1cn(C)c3cccc2c13 | 6.2% [at 42.5 µM] (inactive) |
| CN(C(=O)c1c(O)c2ccccc2n(C)c1=O)c1ccccc1 | 0.397% [at 42.5 µM] (inactive) |
| COC(=O)[C@@H](N)Cc1ccc(O)c(O)c1 | 6.86% [at 42.5 µM] (inactive) |
| CC(=O)CC(C)(C)C1CCCCC1 | 0.591% (inactive) |
| CN1CCCC1 | 4.55% (inactive) |
| Cc1cccc(C)c1NC(=O)C(C)N (stereo not given) | 3.88% [at 42.5 µM] (inactive) |
| Cc1cc2c(cc1S(N)(=O)=O)S(=O)(=O)CCC2 | 2.29% [at 42.5 µM] (inactive) |
| Cc1c(O)cccc1O | 2.02% (inactive) |
| CN1N=C(C(N)=O)CCC1=O | 0.737% [at 42.5 µM] (inactive) |
| CCOC(=O)c1c(C)n(C)c2ccc(O)cc12 | -9.16% [at 42.5 µM] (inactive) |
| CCCCOCCOCCOCCCC | 0.577% (inactive) |
| C[C@](N)(Cc1ccc(O)cc1)C(=O)O | 2.18% [at 8.39 µM] (inactive) |
| N[C@H](C(=O)O)c1ccc(O)cc1 | 1.6% [at 19 µM] (inactive) |
| CCCCCCCCCCCCCC=O | -0.514% [at 8.39 µM] (inactive) |
| CCC(C)C1CCCCC1=O (stereo not given) | 3.66% (inactive) |
| C[C@H](NC(CCc1ccccc1)C(=O)O)C(=O)N1CCC[C@H]1C(=O)O (stereo not given in full) | -0.914% [at 42.5 µM] (inactive) |

| Compound | activity change, positive = activation |
| --- | --- |
| FC1(F)C(F)(F)C(F)(F)C2(F)C(F)(F)C(F)(F)C(F)(F)C(F)(F)C2(F)C1(F)F (stereo not given) | 2.28% [at 42.5 µM] (inactive) |
| COC(C)(C)CCCC(C)CC=O (stereo not given) | 8.65% (inactive) |
| COC(=O)c1cc(C(=O)OC)cc(S(=O)(=O)O)c1 | 0.501% (inactive) |
| O=C(O)CCCl | -15.3% (inactive) |
| CC(=O)OCC(=O)[C@@]1(O)CCC2C3CCC4=CC(=O)CC[C@]4(C)C3[C@@H](O)C[C@@]21C (stereo not given in full) | -12.1% [at 42.5 µM] (inactive) |
| c1ccc(CC2=NCCN2)cc1 | -1.01% [at 42.5 µM] (inactive) |
| CC(C)c1cc2c(cc1S(=O)(=O)O)[C@@]1(C)CCC[C@@](C)(C(=O)O)[C@@H]1CC2 | 5.5% [at 42.5 µM] (inactive) |
| CCOC(=O)C(=O)OCC | 4.42% (inactive) |
| COC(=O)c1ccc(C)cc1C1=NC(C)(C(C)C)C(=O)N1 (stereo not given) | 4.81% (inactive) |
| C[C@@H]1CCN(C(=O)[C@H](CCCN=C(N)N)NS(=O)(=O)c2cccc3c2NC[C@H](C)C3)[C@@H](C(=O)O)C1 | 6.26% [at 42.5 µM] (inactive) |
| NC(CSCC(=O)O)C(=O)O (stereo not given) | 5.41% [at 42.5 µM] (inactive) |
| CCc1nccnc1CC | 2.61% [at 19 µM] (inactive) |
| NC(=O)c1ccc([N+](=O)[O-])cc1 | -5.69% (inactive) |
| CCS(=O)(=O)c1ccc(OC)c(C(=O)OC)c1 | 4.43% [at 42.5 µM] (inactive) |
| CCCC(=O)O[C@]1(C(=O)CO)CC[C@H]2[C@@H]3CCC4=CC(=O)CC[C@]4(C)[C@H]3[C@@H](O)C[C@@]21C | -12.3% [at 42.5 µM] (inactive) |
| O=C(CCCN1CCC(O)(c2cccc(C(F)(F)F)c2)CC1)c1ccc(F)cc1 | -10.2% [at 42.5 µM] (inactive) |
| C=COCC1CCC(CO)CC1 (stereo not given) | 2.36% (inactive) |
| CC(C)OC(=O)c1ccccc1 | 0.248% (inactive) |
| Cc1ccc(C#N)cc1 | 1.46% (inactive) |
| COC(=O)CC(C)=O | 2.59% (inactive) |
